Results on 100 molecules are retold here after PubChem BioAssay AID1578 (Sanford-Burnham Center for Chemical Genomics, 2009).

Each structure is given as a SMILES string. Hit rate of the full screen: of about 290,000 compounds, about 3,000 (1%) were called active. This is one part of a sample in which actives are shown more often than they occur. Values without a mark were called inactive. Rule as the data show it: active = inhibition mostly above about 36% (no sharp cut-off); inactive = mostly below about 34%.

The nature of the test: inhibition of NOD1-driven NF-kB reporter – cell-based, luminescence, uHTS, primary screen (AID 1578).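 Also: HEK-293T reporter cells stimulated with the NOD1 agonist gamma-tri-DAP.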 Conditions: NOD1-driven NF-kB luciferase reporter cells, at 4 µM, stronger effect = higher value.
Regarding `Cc1cccn2c(=O)c(C=Nc3c(C)n(C)n(-c4ccccc4)c3=O)c(N3CCCC3)nc12`, the inhibition was -3.8%. As for `Cn1ncc(Cl)c1C(=O)Nc1sc2c(c1C(N)=O)CCC2`, the inhibition was -24.6%. The result for `C(=N\Nc1nc2ccccc2[nH]1)/c1ccc2ncccc2c1` reads 18.6%; that for `CC1CCCN(c2nc3ccccc3nc2C(C#N)S(=O)(=O)c2ccccc2)C1` (stereo not given), 102% (active); that for `O=C(CSc1nnnn1-c1ccccc1)Nc1ccc(Cl)cc1`, 18.8%. With `COc1ccc(CCN2CC(C(=O)NC3CCCCC3)CC2=O)cc1OC` (stereo not given) the figure was -2%. On to `CC(C)NC(=O)CCCc1c[nH]c2ccccc12`, for which the inhibition was -33%. With `COc1ccc(Cn2c(=O)[nH]c3cc(C(=O)N4CCN(c5ccccn5)CC4)ccc3c2=O)cc1` the figure was -10.7%; with `CCCN1C(=O)/C(=C/c2ccc3c(c2)OCO3)NC1=S`, -29.7%; with `Cc1cccc(CN2CCc3c([nH]c4ccccc34)C2)c1`, -0.6%.

In the case of `Cc1cnc(CN(C)Cc2nc(Cc3cccc(C(F)(F)F)c3)no2)[nH]1`, the inhibition was -15.7%.

For `CCCNC(=O)c1ccc(N2CCC3(CC2)CC(c2ccccc2)=NO3)c(NC(=O)c2ccccc2)c1`, the inhibition is 21.3%. With `Cc1cc(C(=O)N/N=C/c2c(C)nn(-c3ccccc3)c2Cl)n[nH]1` the figure was -4.6%.

As to `Cc1nc2sc(C(=O)c3ccccc3)c(N)c2c(C)c1C`, the inhibition is 27.9%.

`Cc1cccc(C(=O)Nc2nnc(S(=O)(=O)N3CCC(C)CC3)s2)c1`: the inhibition is 21.6%. For the molecule `O=C(Nc1ccc(F)cc1)Nc1cc(OCC(F)(F)F)cc(OCC(F)(F)F)c1`, the inhibition is 84.5% (active). The result for `O=C(Nc1nc2c(F)cc(F)cc2s1)c1ccco1` reads -3.5%; that for `CCc1ccc(C(=O)c2cncc(Br)c2)cc1`, -3.9%; that for `CCc1ccc(-c2cn3nc(C)c(C)nc3n2)cc1`, 76.1% (active). `O=c1cnc2ccccc2n1Cc1ccc(Br)cc1`: the inhibition is -18.3%. For the molecule `Cn1c2c(c(=O)n(C)c1=O)C(CC(=O)Nc1ccccc1)C(=O)N2` (stereo not given), the inhibition was -23.5%.

Take `O=C(NCc1ccccc1OC(F)(F)F)C1CCC(=O)N(Cc2ccccn2)C1` (stereo not given): the inhibition is -8%. `Oc1c(Br)cc(Br)cc1C=NCc1ccccc1`: the inhibition was -5.4%. The result for `CC(=O)c1ccc(NC(=O)Nc2ccc3c(c2)nc(C)n3C)cc1` reads -18.8%; that for `CC(C)N(c1ccccc1)c1ccc(NC(=O)CCl)cc1`, 95.4% (active); that for `CN(C)C(CNC(=O)/C=C/c1cccc(Cl)c1)c1ccccc1` (stereo not given), -22.7%.

For the molecule `O=S(=O)(c1ccc(Cl)s1)N1CCN(c2ncccn2)CC1`, the inhibition is -11.8%. With `CSc1ccccc1-c1n[nH]c(=S)o1` the figure was -15%; with `O=C(Nc1cc(Sc2ccccn2)cc([N+](=O)[O-])c1)c1ccc(Cl)cc1`, 74.1% (active); with `Cc1cc(Cl)ccc1NC(=S)N1CCN(Cc2ccccc2)CC1`, -13.4%. Regarding `Cc1nc(N2CCN(c3ccccn3)CC2)c2c(C)c(C(=O)N3CCN(c4cccc(Cl)c4)CC3)sc2n1`, the inhibition was 18%.

As for `Cc1cc(C(=O)O/N=C(\N)c2ccc(C(C)(C)C)cc2)no1`, the inhibition is -2.5%. In the case of `FC(F)(F)c1cccc(-c2ccc(/C=N/Nc3nncc(-c4ccccc4)n3)o2)c1`, the inhibition was -58.3%. As to `Cc1cc(C(=O)COC(=O)c2ccc(O)cc2)c(C)n1Cc1ccco1`, the inhibition was -37.3%. The result for `COC(=O)c1ccc(Cl)c(NC(=O)c2ccc(-c3ccccc3)cc2)c1` reads 6%; that for `c1ccc(CNc2nc(-c3cccs3)nc3ccccc23)nc1`, -27.4%; that for `O=C1C2CCCN2C(c2ccc(F)cc2)N1c1cccc(Cl)c1` (stereo not given), -10.3%. With `COc1ccc(Cn2c3nc4ccccc4nc3c3c(=O)n(Cc4ccco4)c(C)nc32)cc1` the figure was 110% (active); with `O=C(Nc1cccc(Cl)c1)c1cccnn1`, -9.2%; with `COc1cc(/C=N/Nc2snc(SC)c2C#N)ccc1O`, 63.7%. With `Cc1ccc2c(Cl)c(C(=O)NCc3cccnc3)sc2c1` the figure was 12.2%. Turning to `O=S(=O)(N/N=C\c1ccc2c(c1)OCO2)c1ccc(F)cc1`, the inhibition is -7.6%. The result for `O=C(O)C1CC1(c1ccccc1)c1ccccc1` (stereo not given) reads -21.6%. The result for `Nc1nc(-c2ccc(NC(=O)c3ccco3)cc2)cs1` reads -4.3%. Turning to `COc1ccccc1S(=O)(=O)c1ccccc1[N+](=O)[O-]`, the inhibition is -10.5%. For `NNC(=O)CCN1CCN(C(c2ccccc2)c2ccccc2)CC1`, the inhibition is -18.4%. `Cn1c(=O)c2c(nc(SCc3ccccc3F)n2C)n(C)c1=O`: the inhibition is 24%. The result for `COc1cc(OC)cc(C(=O)Nn2cc(C(=O)Nc3ccccc3F)c3ccccc3c2=O)c1` reads -16.8%; that for `COc1cccc(CNC(=O)Cn2cccc2)c1`, 18.5%.

`C=CCNC(=O)CN(c1ccc(F)c(Cl)c1)S(C)(=O)=O`: the inhibition was -17.3%. The result for `COc1ccc(-n2c(Cc3cccn3C)nnc2SCC(=O)Nc2ccc(Cl)cc2)cc1` reads 39.9%. Turning to `Cc1cccc(-n2cc(-c3ccccc3)c3c(N4CCOCC4)ncnc32)c1`, the inhibition is 56.2% (active). The result for `CN(C)S(=O)(=O)c1cccc(NC(=S)N/N=C/c2ccc(O)c(O)c2O)c1` reads 56.3% (active); that for `COc1ccc(CCn2c(C)c(C(C)=O)c(C(C)=O)c2C)cc1OC`, -23.3%; that for `COc1ccc(-c2csc(NC(=O)CN3C(=O)CCC3=O)n2)cc1`, -30.6%. Turning to `Cc1ccc(S(=O)(=O)CCSc2n[nH]c(=O)n2-c2ccccc2)cc1`, the inhibition is -6.8%.

`COc1ccc(NC(=O)Cn2ncn3nc(-c4ccc(OC)cc4)cc3c2=O)cc1`: the inhibition is -72%.

Regarding `CCOC(=O)C1CCCN(C(=O)COc2ccccc2F)C1` (stereo not given), the inhibition was -25.1%.

Consider `Fc1ccc(NC(=S)NCc2cccnc2)cc1`, for which the inhibition is -21.1%. Regarding `COC(CNC(=O)c1cn(C)c2ccc(S(=O)(=O)N(C)C3CCCCC3)cc2c1=O)OC`, the inhibition was -18.2%.

Regarding `COc1ccc(/C=N/Nc2snc(SC)c2C#N)cc1OC`, the inhibition is -0.1%. As to `COC(=O)c1ccc2nc(-c3ccc4c(c3)OCO4)cn2c1`, the inhibition was 68.3% (active). For `O=C(O)c1cccc(Nc2nc3ccccc3nc2NS(=O)(=O)c2cccs2)c1`, the inhibition is -74.2%. The result for `COc1ccc(NC(=O)c2ccccn2)cc1S(=O)(=O)N1CCOCC1` reads -33.7%; that for `O=c1ccnc(SCCC(F)=C(F)F)[nH]1`, -43.9%; that for `CN1C(=O)SC(Nc2cccc3ccccc23)C1=O` (stereo not given), -30.3%.

On to `Cc1ccc(S(=O)(=O)N2CCCCC2C(=O)N(C)c2ccccc2)cc1` (stereo not given), for which the inhibition was -15.4%. The result for `Cc1ccc(Cl)cc1NC(=O)C1CCCN(S(=O)(=O)c2c(C)noc2C)C1` (stereo not given) reads -22.6%. Take `O=C(Nc1ccc(N2CCCCCC2)cc1)c1ccccc1Cl`: the inhibition was -33.9%. `O=C(c1ccc2c3c(cccc13)CC2)C1CCCN(C(=O)c2ccc[n+]([O-])c2)C1` (stereo not given): the inhibition was 10.8%. The result for `Cc1[nH]nc2c1C(c1ccc3c(c1)OCO3)C(C#N)=C(N)O2` (stereo not given) reads -33.1%; that for `Cc1sc2nc(NCCO)[nH]c(=O)c2c1C`, -16%.

Turning to `O=C(Nc1cccc(S(=O)(=O)Nc2ccccc2F)c1)c1ccc2ccccc2n1`, the inhibition was 33.7%. The result for `O=C(CCCN1C(=O)/C(=C\c2cccs2)SC1=S)Nc1cc([N+](=O)[O-])ccc1O` reads 26.3%; that for `O=C(Nc1ccc(C(=O)N2CCCC2)cc1)c1ccc(F)cc1Cl`, -14%; that for `N#Cc1cc(Cl)c(NCC2CCCO2)cc1C#N` (stereo not given), 83.4% (active). With `COc1ccc(NC(=O)CSc2nnc(CN3CCOCC3)n2C)cc1Cl` the figure was -15%; with `COc1ccccc1CNc1ncnc2cc(OC)c(OC)cc12`, -12.1%; with `O=c1cnc2ccccc2n1Cc1ccccc1C(F)(F)F`, -40.7%. With `Cc1cccc2cc3c(N)c(C(=O)N4CCOCC4)sc3nc12` the figure was -5%; with `CCOC(=O)c1[nH]ncc1CN1CCCC(C(=O)c2cc(Cl)ccc2OC)C1` (stereo not given), 16.4%; with `COc1ccc(N=Nc2ccc(O)c3ncccc23)cc1`, 108% (active). Regarding `COc1cc(Cl)cc(/C=C/c2ccc3cccc(O)c3n2)c1OC`, the inhibition is 8.1%. As to `C=C(C)COc1ccc(-c2[nH]ncc2-c2ccc(Br)cc2)c(O)c1`, the inhibition is -22.6%. With `O=C(Nc1ncc([N+](=O)[O-])s1)c1ccc2c(c1)OCO2` the figure was 69% (active). Regarding `CN(C)CCN(C(=O)c1ccc(N2C(=O)CCC2=O)cc1)c1nc2cc3c(cc2s1)OCO3`, the inhibition is -20.4%. The result for `C=CCNC(=S)N1CCN(c2ccc([N+](=O)[O-])cc2)CC1` reads 4.7%; that for `COC1(OC)C(/C=C/c2ccc(Cl)cc2)C(C#N)(C#N)C1(OC)OC` (stereo not given), 62.6% (active). Regarding `O=C(N/N=C/c1c(F)cccc1Cl)C1CC1`, the inhibition was -15.7%. As to `Cc1cccc(C(=O)N2CCN=C2SCc2ccc([N+](=O)[O-])cc2)c1`, the inhibition is 41.9% (active).

Turning to `O=c1c(Cl)c(N2CCOCC2)cnn1-c1nc2ccccc2[nH]1`, the inhibition was -19.5%. As to `Brc1cc(Br)c2nc3c(cc2c1)CCC3`, the inhibition was -13.3%. The result for `CS(=O)(=O)N1CCN(c2ccccc2NC(=O)c2cc(Br)ccc2Cl)CC1` reads -10.8%; that for `CC1=Cc2ccccc2C(C#N)N1C(=O)c1ccccc1` (stereo not given), 31.4%; that for `Cc1ccc(Nc2ncnc3c2nnn3Cc2ccccc2)cc1`, -7.5%. In the case of `CCCCCN1C2=NCCN2c2ccccc21`, the inhibition is -41.3%. Regarding `O=C(O)c1ccc(NS(=O)(=O)c2cccc(S(=O)(=O)c3ccc(Cl)c(Cl)c3)c2)cc1`, the inhibition was -30.6%. The result for `O=C(Nc1nc(-c2ccccc2)cs1)c1ccc(N2CCOCC2)c([N+](=O)[O-])c1` reads 104% (active); that for `O=C(Nc1ccccc1)C1C2CCC3C(CCC21)C3(Cl)Cl` (stereo not given), -42.4%; that for `Cc1ccc(/C=C2\SC(=S)N(c3cccnc3)C2=O)cc1`, -15%.
